Most compounds without a hit are left out; they make up all but 1.1% or so of the library.
MOR-DOR ag: agonists of human mu-delta opioid receptor heterodimerization; P35372+P41143; cells, OPRM1-OPRD1 heterodimerization, luminescence; activation, % at 9.3 µM; 340,000 compounds, 0.3% hits;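 note: 0% = vehicle-treated cells and 100% = reference agonist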
HTR5A inv ag: inverse agonist of human HTR5A in OPRM1-OPRD1 counter-screen | HTR5A cell line, luminescence, inverse agonism | inhibition, % at 9.3 µM | 340,000 compounds, 0.083% hits; in the data active = inhibition mostly above about 23%, no sharp cut-off; inactive = mostly below about 18%;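 note: 0% = cells with DMSO and 100% = no-cell wells with DMSO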
Target sequence (P47898 whole entry, looked up): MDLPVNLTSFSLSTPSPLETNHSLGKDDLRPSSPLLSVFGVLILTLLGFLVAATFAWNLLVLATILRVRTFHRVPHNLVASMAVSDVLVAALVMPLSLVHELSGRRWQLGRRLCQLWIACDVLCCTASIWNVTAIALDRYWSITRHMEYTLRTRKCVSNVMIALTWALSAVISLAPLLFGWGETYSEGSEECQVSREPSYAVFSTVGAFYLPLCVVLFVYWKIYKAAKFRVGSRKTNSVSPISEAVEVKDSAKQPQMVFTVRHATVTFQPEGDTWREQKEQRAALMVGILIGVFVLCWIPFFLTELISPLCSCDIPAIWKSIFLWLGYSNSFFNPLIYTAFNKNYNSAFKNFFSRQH
HTR5A ag: counter-screen for OPRM1-OPRD1 agonists: human HTR5A agonism. P47898. HTR5A agonist assay, luminescence, cell-based. activation, % at 9.3 µM. 340,000 compounds, 0.61% hits. AID 504692; in the data active = activation mostly above about 9.5%, no sharp cut-off; inactive = mostly below about 7.6%;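 note: 0% = cells with vehicle only and 100% = reference agonist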
MOR-DOR inv ag: inverse agonist of human OPRM1-OPRD1 heterodimerization; P35372+P41143; cell-based MOR-DOR heterodimer luminescence, inverse agonism; inhibition, % at 9.3 µM; 340,000 compounds, 0.21% hits; in the data active = inhibition above about 22%, passing the limit was not always enough;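 note: 0% = cells with DMSO and 100% = wells without cells with DMSO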
MOR-DOR ag conf: OPRM1-OPRD1 heterodimer agonism, confirmation. cells, MOR-DOR heterodimerization, luminescence complementation. 830 compounds, 45% hits. shares compounds with MOR-DOR ag. activation, % at 9.3 µM. AID 504904;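 note: 0% = vehicle-treated cells and 100% = reference agonist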
HTR5A ag counter: HTR5A agonism, opioid heterodimer counter-screen. 830 compounds, 8% hits. activation, % at 9.3 µM. shares compounds with MOR-DOR ag. HTR5A agonist counterscreen, cell luminescence. AID 504905; in the data active = activation above about 17%;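 note: 0% = vehicle-treated cells and 100% = reference agonist response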
OPRM1-D1 inv cf: OPRM1-OPRD1 heterodimer inverse agonism, confirmation | cells expressing OPRM1/OPRD1 heterodimer, luminescence | shares compounds with MOR-DOR inv ag | 580 compounds, 20% hits | inhibition, % at 9.3 µM | AID 504900; in the data active = inhibition above about 32%;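 note: 0% = cells with DMSO and 100% = wells lacking cells with DMSO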
HTR5A inv count: counter-screen for OPRM1-OPRD1 inverse agonists: human HTR5A inverse agonism. HTR5A-expressing cells, luminescence. shares compounds with MOR-DOR inv ag. 580 tested, under 10 active. AID 504914. inhibition, % at 9.3 µM; call rule not given here;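 note: 0% = cells with DMSO and 100% = no-cell wells with DMSO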
Starred values were filed as active, the others as inactive; i = inactive; · = no result given. Cut-off read from the data, not from the text of the source, unless noted: active = activation above about 18%; inactive = the rest.

SMILES	MOR-DOR ag	HTR5A inv ag	HTR5A ag	MOR-DOR inv ag	MOR-DOR ag conf	HTR5A ag counter	others
COC(=O)C1=C(c2cc3ccccc3s2)C[C@@H]2CC[C@H]1N2C(=O)N1CCC(C)CC1	3	0	0	-17	·	·
CC1(O)CCC2C3CCC4=CC(=O)CCC4(C)C34OC4CC21C (centres undefined)	-4	1	0	20	·	·
C[C@]12CC[C@H](O)C[C@H]1CC[C@@H]1[C@@H]2C[C@@H](O)[C@]2(C)[C@@H](C3=CC(=O)OC3)CC[C@]12O	69*	-63	34*	-385	40*	30*
CCOC(=O)C1(CCOc2ccccc2)CCN(Cc2ccc(C)s2)CC1	33*	4	-1	-171	39*	3
CC(=NCCC(c1ccccc1)c1ccccc1)c1c(O)n(C)c(=O)n(C)c1=O	-1	3	-3	6	·	·
C[C@]12CCC3C(CC[C@H]4C[C@@H](O)CC[C@]34C)[C@H]1C=CC2=O (some centres undefined)	0	14	-4	0	·	·
Cc1c(O)ccc(C(=O)CN2CC(C)OC(C)C2)c1O (centres undefined)	-1	17	-3	6	·	·
CN(C)[C@@H]1C(=O)C(C(N)=O)=C(O)[C@@]2(O)C(=O)C3=C(O)c4c(O)cccc4[C@@](C)(O)C3[C@H](O)C12 (some centres undefined)	1	-5	1	-5	·	·
Clc1cc(Cl)cc(NC2=NCCS2)c1	0	-1	-1	-1	·	·
CCOC(=O)C1(CCc2ccccc2)CCN(C2CCSCC2)CC1	2	7	-3	-10	·	·
NC(Cc1ccccc1)c1nn[nH]n1 (centres undefined)	-2	-17	4	12	·	·
CC(=O)O[C@H]1[C@H]2O[C@]23[C@@H]2CC[C@]4(O)C[C@@H](O)CC[C@]4(C)C2CC[C@]3(C)[C@H]1c1ccc(=O)oc1 (some centres undefined)	75*	-111	33*	-406	301*	2
COc1cc2c3cc1Oc1cc(ccc1O)C[C@@H]1c4c(cc(OC)c(O)c4Oc4ccc(cc4)C[C@H]3N(C)CC2)CCN1C	34*	-23	11	-189	65*	-4
CC12CCC3C(CCC4(O)CC(O)CCC34C=O)C1(O)CCC2C1=CC(=O)OC1 (centres undefined)	79*	-113	29*	-405	41*	24*
CC(=O)OC1CC(OC2C(O)CC(OC3C(O)CC(OC4CCC5(C)C(CCC6C5CCC5(C)C(C7=CC(=O)OC7)C(O)CC65O)C4)OC3C)OC2C)OC(C)C1OC1OC(CO)C(O)C(O)C1O (centres undefined)	72*	-75	19*	-369	38*	28*
COc1cc2c3cc1Oc1c(OC)c(OC)cc4c1[C@H](Cc1ccc(cc1)Oc1cc(ccc1O)C[C@H]3N(C)CC2)N(C)CC4	-1	1	1	6	·	·
COC1C(O)C(C)OC(OC2CCC3(C)C(CCC4C3C(O)CC3(C)C(C5=CC(=O)OC5)CCC43O)C2)C1O (centres undefined)	85*	-120	31*	-374	28*	0
CCCC(=O)c1ccc(CP(=O)(OCC)OCC)o1	-2	3	1	11	·	·
CC(=O)OC1CC(OC2C(O)CC(OC3C(O)CC(OC4CCC5(C)C(CCC6C5CC(O)C5(C)C(C7=CC(=O)OC7)CCC65O)C4)OC3C)OC2C)OC(C)C1OC1OC(CO)C(O)C(O)C1O (centres undefined)	69*	-95	26*	-373	14	1
COc1ccc(C(CNC(=O)Cc2ccc(Cl)c(Cl)c2)N(C)C)cc1 (centres undefined)	121*	3	-1	i	8	6
CCOC(=O)C1(CCc2ccccc2)CCN(Cc2ccc(NC(C)=O)cc2)CC1	293*	2	-1	i	372*	0
Clc1ccc(C(c2ccc(Cl)cc2)n2cc[n+](CC(OCc3ccc(Cl)cc3Cl)c3ccc(Cl)cc3Cl)c2)cc1 (centres undefined)	63*	-10	20	-347	50*	10
C=CCN1C[C@@H](C)N(C(c2ccc(C(=O)N(CC)CC)cc2)c2cccc(OC)c2)C[C@@H]1C (some centres undefined)	·	-21	-1	·	·	-1
COc1ccc(CNC(=O)CCC(=O)N2C[C@H]3C[C@H](C2)c2cccc(=O)n2C3)cc1OC	-2	10	2	12	·	·
COCCOC(=O)c1c(N)n(Cc2ccco2)c2nc3ccccc3nc12	-5	3	-1	29*	·	·	OPRM1-D1 inv cf=3;HTR5A inv count=5
SMILES	MOR-DOR ag	HTR5A inv ag	HTR5A ag	MOR-DOR inv ag	MOR-DOR ag conf	HTR5A ag counter	others
C[C@]12CC[C@H]3[C@@H](CC[C@]4(O)C[C@@H](O)CC[C@]34C=O)[C@@]1(O)CC[C@@H]2C1=CC(=O)OC1	70*	-71	20	-376	0	0
CC(=O)c1ccc(NC(=O)N2C[C@H]3C[C@@H](C2)c2cccc(=O)n2C3)cc1	-2	7	0	11	·	·
CC(=O)[C@H]1CCC2C3CC[C@H]4C[C@@H](O)CC[C@]4(C)C3CC[C@@]21C (some centres undefined)	-1	14	-4	4	·	·
C=C[C@@H]1C2=CCOC(=O)C2=CO[C@H]1O[C@@H]1O[C@H](CO)[C@@H](O)[C@H](O)[C@H]1O	-2	-8	-1	10	·	·
N=c1c[n+](CC23CC4CC(CC(C4)C2)C3)[n-]o1	24*	-4	4	-109	36*	2
N#Cc1c(/N=C/c2ccc(O)cc2O)sc2c1C1CCN2CC1	-10	7	-2	51*	·	·	OPRM1-D1 inv cf=-4;HTR5A inv count=10
NS(=O)(=O)OC(CCc1ccccc1)C(Cl)(Cl)Cl (centres undefined)	6	3	5	-34	·	·
CC(=O)O[C@@H]1CC[C@]2(C)C3CC[C@@]4(C)C(C[C@@H](O)[C@@H]4O)C3[C@@H](OC(C)=O)C[C@H]2C1 (some centres undefined)	-2	-3	1	10	·	·
CCOC(=O)C1(CCc2ccccc2)CCN(Cc2ccc3c(c2)OCCO3)CC1	25*	-13	6	-121	1	4
Clc1ccc(COC(Cn2ccnc2)c2ccc(Cl)cc2Cl)cc1 (centres undefined)	14	6	9	-79	·	·

Source: PubChem BioAssay (The Scripps Research Institute Molecular Screening Center)
